Cruzain noTriton: cruzain (T. cruzi) inhibition without detergent; P25779; purified cruzain, Z-FR-AMC fluorescence, no detergent; Potency, µM, inactives show max response, negative = inhibition, most hits filed as inhibitors; actives 2.3% (n = 200,000); AID 1476;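 further: plate controls were enzyme without inhibitor for no effect and buffer without enzyme for full effect; nearly all actives have a fitted effect of over 40% in size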
Target sequence (P25779 123-467 limits assumed): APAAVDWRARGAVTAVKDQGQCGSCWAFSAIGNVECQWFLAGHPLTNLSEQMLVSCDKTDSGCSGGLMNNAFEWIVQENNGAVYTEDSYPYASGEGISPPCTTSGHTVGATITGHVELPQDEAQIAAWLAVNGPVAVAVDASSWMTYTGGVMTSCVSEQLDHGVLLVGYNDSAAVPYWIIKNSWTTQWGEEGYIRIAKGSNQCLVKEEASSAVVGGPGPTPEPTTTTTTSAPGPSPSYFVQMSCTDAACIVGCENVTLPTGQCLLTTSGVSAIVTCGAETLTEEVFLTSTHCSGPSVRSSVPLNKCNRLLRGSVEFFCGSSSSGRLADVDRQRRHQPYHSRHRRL
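Purified cruzain at 1.5 nM, pre-incubated 15 min with compound at room temperature in 100 mM sodium acetate pH 5.5, 5 mM DTT, 0.00005% Triton X-100. Reaction started with 2 uM Z-FR-AMC; AMC fluorescence increase over 60 s gives rate.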
Cruzain Triton: cruzain (T. cruzi) inhibition with detergent. Potency, µM, for the others: max response, negative = inhibition, actives largely listed as inhibitors. P25779. actives 0.43% (n = 200,000). AID 1478. purified cruzain, Z-FR-AMC fluorescence, 0.01% Triton;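 further: plate controls were neutral wells for no effect and buffer without enzyme for full effect; nearly all actives have a fitted effect of over 40% in size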
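Cruzain (1.5 nM) preincubated 15 min at RT with compound in 100 mM sodium acetate pH 5.5, 5 mM DTT, 0.01% Triton X-100. Reaction started with 2 uM Z-FR-AMC; AMC fluorescence (ex 360/em 450 nm) change over 60 s gave rate.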
The depositor's hits bear a star; ? = inconclusive. An excerpt weighted towards active compounds, which were near 2.5% of everything screened. The call rests on the fitted dose curve; in most records, active means well fitted curve in the direction sought with a large enough effect; inconclusive means small, poorly fitted or top-dose-only effect, or another doubt; inactive means no such curve, though single readings can be large; an effect the other way counts as inactive or inconclusive. Potency means the concentration at half of the fitted maximal effect.

SMILES	Cruzain noTriton	Cruzain Triton
COc1cc([N+](=O)[O-])ccc1NC(=O)N1CCC2(CC1)Nc1ccccc1-n1cccc12	25µM*	-2%
COc1ccc(OC)c(C(=O)CN2CCN(S(=O)(=O)c3ccc(Br)cc3)CC2)c1	25µM*	2%
COc1cccc(N2CCN(c3c4c(nc5nncn35)CCC4)CC2)c1	11%	-3%
O=C(Nc1ccc(-c2nc3ccccc3s2)c(OC(=O)c2ccccc2)c1)c1ccccc1	25µM*	-6%
Cc1nn2c(N)c(C#N)cnc2c1-c1ccc(Cl)cc1	25µM*	6%
Nc1cc(-c2nc3ncccc3o2)ccc1Cl	-13%	-6%
Cc1ccc(-c2cc(C(=O)Nc3ccc4c(c3)OCCO4)c3ccccc3n2)cc1	10µM*	-1%
C(=C\c1nc2ccccc2[nH]1)/c1ccccc1	20µM*	-21%
COC(=O)[C@@]1(Cc2ccccc2)[C@H]2c3cc(C(=O)N(C)C)n(Cc4ccccn4)c3C[C@H]2CN1C(=O)c1ccccc1	?	5%
Cc1ccc(C)c(NC(=S)NC(NC(=O)Cc2cccc3ccccc23)C(Cl)(Cl)Cl)c1 (stereo unspecified)	7.9µM*	-2%
CCOc1ccc(CNC(=S)N/N=C\c2ccc([N+](=O)[O-])cc2)cc1	20µM*	-4%
COc1ccc(-c2cc(-c3ccccc3)c(C#N)c(SCC(=O)Nc3ncc(C)s3)n2)cc1	?	-3%
CCOc1ccc(OCC)c(NC(=O)CCS(=O)(=O)c2ccc(Br)s2)c1	6%	-7%
COc1ccc(CC(=O)Nc2ccc(-c3noc(-c4cccc(OC)c4)n3)cc2)cc1	7.9µM*	3%
Cc1cc(NC(=O)CSc2ccc(-c3nc4cc(C)c(C)cc4[nH]3)cn2)no1	?	2%
COc1ccc(C(C(=O)NC2CCCCC2)N(C(=O)c2sc(C)nc2C)c2ccccc2)cc1 (stereo unspecified)	1%	-2%
O=C(COC(=O)CCC1CCCC1)Nc1nc2c(F)c(F)c(F)cc2s1	10µM*	-4%
C1=C(c2ccccc2)Nc2nnnn2C1c1cccs1 (stereo unspecified)	-7%	4%
Cn1nnnc1SCCCNCc1cccc(OCc2ccc(F)cc2)c1	-4%	3%
Cc1ccc(C2C(C=Nc3c(C)n(C)n(-c4ccccc4)c3=O)=C(c3ccccc3)Oc3ccccc32)cc1 (stereo unspecified)	7.9µM*	-3%
O=C(O)c1cccc(N=Nc2c(S(=O)(=O)O)ccc3c2C(=O)c2ccccc2C3=O)c1O	5%	-14%
Cc1ccc(/C=N/N2CCN(Cc3ccccc3)CC2)s1	5%	2%
O=c1c(-c2ccccc2)nc2cnc(N3CCNCC3)nc2n1-c1ccccc1	-1%	-12%
O=C(Nc1c(C(=O)N2CCN(c3ccccc3)CC2)oc2ccccc12)c1ccccc1F	-14%	-3%
O=C(NCc1ccccc1Cl)c1cccc(C(F)(F)F)c1	-2%	-5%
SMILES	Cruzain noTriton	Cruzain Triton
Cc1ccc2c3c(c(SCC(=O)Nc4nccs4)nc2c1)CCCC3	1%	2%
CC(=O)c1sc2nc(-c3cccs3)ccc2c1N	-8%	-13%
Cc1ccc(C)c(NC(=O)CCCN2C(=O)C(c3ccccc3)Oc3cccnc32)c1 (stereo unspecified)	-3%	-1%
Cc1noc(C)c1-c1cncnc1-n1ccnc1	-2%	3%
N#Cc1cccc(-c2nc3cnc(N4CCOCC4)nc3n(C[C@H]3CCCO3)c2=O)c1	10%	4%
Cc1cc2c(cc1S(=O)(=O)N(CCN(C)C)Cc1ccco1)OCC(=O)N2	17%	5%
COc1cc(OC)c(OC)cc1/C=C/C(=O)c1ccc(NS(=O)(=O)c2ccc(C)cc2)cc1	20µM*	-4%
COC(=O)c1sc2nc(SCc3cccc(Cl)c3)n(N)c(=O)c2c1C	?	-12%
COc1ccc(NC(=O)C(Cc2ccccc2)NS(=O)(=O)c2ccc(Br)s2)cc1OC (stereo unspecified)	-3%	-5%
Cc1ccccc1CCNC(=O)C1CCN(S(=O)(=O)c2ccc3c(ccn3C)c2)CC1	-21%	-3%
Cn1cc(S(=O)(=O)N2CCCCC2)cc1C(=O)Nc1cccc(C#N)c1	-5%	1%
CC(C)=NNc1nc(-c2ccccc2)cs1	-9%	-1%
CCCCn1c(CCCNC(=O)c2cccc(C)c2)nc2ccccc21	-1%	1%
CCCCC(C=O)NC(=O)C(CC(C)C)NC(=O)OCc1ccccc1 (stereo unspecified)	0.0025µM*	0.002µM*
O=C(Cc1ccccc1)Nc1sc2c(c1C(=O)Nc1ccc(Br)cc1)CCCC2	-17%	-2%
CCCN[C@@H](C)C(=O)Nc1c(C)csc1C(=O)OC	-6%	-5%
O=C(NCc1ccc(Cl)cc1)c1ccc2oc(=O)n(Cc3ccccc3)c2c1	23%	2%
CC(=O)c1cccc(NC(=O)c2cc(C)nc3c2c(C)nn3-c2cccc(Cl)c2C)c1	-14%	0%
Cc1ccc(Cl)c2sc(NC(=O)CS(=O)(=O)c3ccc(Cl)cc3)nc12	-19%	-1%
Cc1ccc(C2C3=C(CCCC3=O)Nc3[nH]c(=S)[nH]c(=O)c32)cc1 (stereo unspecified)	-26%	-20%
Cc1cc(C(=O)Nc2nnc(C3CCCCC3)s2)cs1	?	13%
COc1cccc([C@@H]2Oc3ccc(Br)cc3C(=O)[C@H]2OC(=O)NCCOc2ccccc2)c1	-4%	-2%
CCOc1ccc(Nc2oc(-c3ccc(COc4ccc(C)cc4)o3)nc2C#N)cc1	3.2µM*	-4%
COC(=O)c1ccc(Cl)c(-c2ccc(/C=N/NC(=O)Nc3ccccc3)o2)c1	?	-7%
O=[N+]([O-])c1cc(C(F)(F)F)ccc1N1CCN(S(=O)(=O)c2ccc3ccccc3c2)CC1	25µM*	0%
SMILES	Cruzain noTriton	Cruzain Triton
Cc1ccc(CNC(=O)c2cccc(NC(=O)N3CCSc4ncccc43)c2)cc1	-4%	-8%
Cn1c(SCC(=O)Nc2ccccc2)nc(O)cc1=O	-11%	-4%
CSc1ccc(CNC(=O)c2ccc3c(c2)N(C)C(=O)C2CCCCN32)cc1 (stereo unspecified)	-5%	-11%
O=C(O)c1c2c(c(O)c3c1CN(C1CCCCC1)CO3)OCN(C1CCCCC1)C2	5%	3%
CCCn1ccc2c(OCC(=O)NCc3ccc(C)cc3)cccc2c1=O	-11%	-4%
Cc1nn(-c2ccccc2)c(N2CCCC2)c1/C=C1\N=C(c2ccc(F)cc2)OC1=O	0.32µM*	0.4µM*
CCC(C)C(=O)Nc1nc(C)c(-c2csc(Nc3ccc(Cl)cc3)n2)s1 (stereo unspecified)	4µM*	0%
COc1cccc(/C=N/NC(=O)c2cccc([N+](=O)[O-])c2)c1OS(=O)(=O)c1ccccc1	-18%	0%
Cc1ccc2nc(/C(C#N)=C\c3ccc([N+](=O)[O-])o3)[nH]c2c1	?	-7%
c1ccc(N2CCN(c3nc4ccccc4n4nnnc34)CC2)cc1	25µM*	4%
COc1ccc(-c2csc(N(CCc3ccccc3)C(=O)COc3ccccc3)n2)cc1	13µM*	3%
COc1ccccc1NC(=O)C1CCN(S(=O)(=O)c2ccc3[nH]c4c(c3c2)CCCCC4)CC1	20µM*	-3%
O=C(CSc1nncn1-c1ccccc1)Nc1cc(Cl)cc(Cl)c1	25µM*	-2%

High-throughput results as filed in PubChem BioAssay.
